The full list was thinned out, with hits kept by preference.
PL biosyn Enam = phospholipid synthesis inhibitors, CHO cells, primary screen, ZR-82 cells, Enamine library, screen 3 | ZR-82 CHO cells, pyrene fatty acid UV survival, CellTiter Blue; peroxisome-deficient CHO-K1 mutant line; plus DGAT-1, DGAT-2 and ACAT inhibitors | calls only at 10 µM | 0.4% of 20,000 active | AID 1347385, 2020;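 active = cell survival signal 2 SD away from solvent-only control wells, confirmed on one or two retests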;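 note: 3 h compound exposure then viability read about one day after UV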
Each line names hits and unclear results; the compound was inactive in the other large screens.

FC(F)(F)c1ccnn1-c1nc(-c2ccc(Cl)s2)cs1	none
FC(F)(F)c1cnc(N/N=C/c2ccc3c(c2)OCCO3)c(Cl)c1	none
Brc1cc2c(cc1CSc1nnc(-c3ccccc3)o1)OCO2	none
COc1ccccc1N=Nc1c(O)ccc2ccccc12	none
O=[N+]([O-])c1ccc2[nH]c(O)c(N=Nc3ccc(Cl)c(Cl)c3)c2c1	none
CN(C)c1ccc(N=Nc2ccc(S(=O)(=O)O)cc2)cc1	none
CC(NC(=S)Nc1ccc(SC(F)F)cc1)C(C)(C)C (stereo not drawn)	none
CSCCSc1nc2cc(S(=O)(=O)N(C)C)ccc2o1	none
O=C1/C(=C\c2ccc(-c3ccccc3)cc2)CS(=O)(=O)c2ccc(F)cc21	none
CN(C)c1ccc(C=Nc2ccc(N=Cc3ccc(N(C)C)cc3)cc2)cc1	none
CNS(=O)(=O)c1ccc(SCCO)c([N+](=O)[O-])c1	none
CN(C)c1ccc(N=Nc2ccccc2Cl)cc1	PL biosyn Enam active
ClC1(Cl)CC1Cn1c(Cc2ccccc2)nc2ccccc21 (stereo not drawn)	none
Brc1ccc(-c2[nH]c3ccccc3c2-c2nc3ccccc3[nH]2)cc1	none
O=C1NC2(Oc3ccc(Br)cc3C3CC(c4ccccc4)=NN32)/C(=C/c2ccccc2)S1 (stereo not drawn)	PL biosyn Enam active
S=C(Nc1ccc(Cl)c(Cl)c1)Nc1cccc2cnccc12	none
COCCN=c1scc(-c2ccc(OC(F)F)cc2)n1/N=C(\C)c1ccc2c(c1)OCO2	none
CN=c1scc(-c2ccccc2)n1/N=C/c1c[nH]c2ccccc12	none
CCC(CO)[n+]1c(C)cc(C=C2Sc3ccccc3N2Cc2ccccc2)cc1C (stereo not drawn)	PL biosyn Enam active
c1ccc(C2=NN3C(C2)c2ccccc2OC32CCCC2)cc1 (stereo not drawn)	none
CN(C)c1ccc(N=Cc2sc3ccccc3c2Cl)cc1	none
NC(=S)N/N=C/c1c[nH]c2ccccc12	none
CC1C/C(=N\NC(=S)NC2CCCCC2)CC(C)(C)C1 (stereo not drawn)	PL biosyn Enam active
Cn1nc(C(=O)N2CCN(C(=O)C3CC3)CC2)ccc1=O	none
COc1ccc(S(=O)(=O)N2CCCC2)cc1N(C)S(C)(=O)=O	none
S=C(Nc1ccc(Cl)cc1)Nc1cccc(I)c1	none
O=C1NC2(Oc3ccccc3C3CC(c4ccccc4)=NN32)/C(=C/c2cccc(OCc3ccccc3)c2)S1 (stereo not drawn)	PL biosyn Enam active
CC(C)N=c1scc(-c2ccc(Cl)c(Cl)c2)n1/N=C/c1ccc2c(c1)OCCO2	none
CN=c1scc(-c2ccc(Br)cc2)n1/N=C/c1ccccc1F	none
Cc1nc(N)sc1N=Nc1cccc2ccccc12	PL biosyn Enam active
N=C(N)N=Nc1c(O)[nH]c2ccccc12	none
O=C(Nc1nn2cnnc2s1)c1ccc(=O)[nH]n1	none
Oc1[nH]c2ccc(Br)cc2c1N=Nc1ccc(Cl)c(Cl)c1	none
CN(C)S(=O)(=O)c1ccc(NS(=O)(=O)c2ccc(F)c(F)c2F)cc1	none
c1ccc(C2=NN3C(C2)c2ccccc2OC32CCCCC2)cc1 (stereo not drawn)	none
O=c1oc2cc(OCc3cc(=O)n4ccsc4n3)ccc2c2c1CCC2	none
CC1C/C(=N\NC(=O)C(N)=O)CC(C)(C)C1 (stereo not drawn)	none
C=CCN=c1scc(-c2ccc(OC(F)F)cc2)n1/N=C(\C)c1ccc2c(c1)OCCO2	none
Cc1cc(Cn2nc(C)c([N+](=O)[O-])c2C)no1	none
C/C(=N\Nc1nncc2ccccc12)c1ccc[nH]1	none
CCOC(=O)c1c(N)sc(C(N)=O)c1C	none
Cc1csc(=O)[nH]1	none
COC(=O)CCN1CCNC(=O)C1	none
CN=c1scc(-c2ccccc2F)n1/N=C/c1ccccc1F	PL biosyn Enam active
C(=N\n1c(-c2ccc3c(c2)OCCO3)csc1=NC1CCCCC1)/c1cccnc1	none
Oc1[nH]c2ccc(Br)cc2c1N=Nc1ccccn1	none
O=[N+]([O-])c1ccc(N=Nc2c(O)[nH]c3ccc(Br)cc23)cc1	PL biosyn Enam active
Cc1cc(C)c2[nH]c(O)c(N=Nc3ccccn3)c2c1	PL biosyn Enam active
O=S(=O)(N/N=C/c1c[nH]c2ccccc12)c1ccc(Br)cc1	none
O=c1cc(CSc2nnc(C3CCCCC3)o2)nc2ccc(Br)cn12	none
CN=c1scc(-c2ccccc2F)n1/N=C/c1ccccc1	none
C=CCn1sc(N)c(C(=O)OCC)c1=S	PL biosyn Enam active
CC1(C)CC2CC(C)(CN2C(=S)Nc2ccc(SC(F)F)cc2)C1 (stereo not drawn)	none
CN=c1scc(-c2ccc(Br)cc2)n1/N=C/c1ccc(Cl)cc1	none
Brc1ccccc1C=C(c1nc2ccccc2s1)c1nc2ccccc2s1	none
CC1(C)Oc2ccccc2C2CC(c3ccc(-c4ccccc4)cc3)=NN21 (stereo not drawn)	none
C(=N\n1c(-c2ccccc2)csc1=NCCc1ccccc1)/c1c[nH]c2ccccc12	PL biosyn Enam active
NC(=O)NNS(=O)(=O)c1ccc2c(c1)Cc1cc(S(=O)(=O)NNC(N)=O)ccc1-2	none
CCC1(C)NC(=O)N(/N=C/c2c(F)c(F)c(F)c(F)c2F)C1=O (stereo not drawn)	none
C/C(=N\NS(=O)(=O)c1ccc(C)cc1)c1ccc2c(c1)OCCO2	none
C/C(=N\n1c(-c2ccc(OC(F)F)cc2)csc1=NC(C)C)c1ccc(-n2ccnc2)cc1	PL biosyn Enam active
CC1CCCC/C1=N\NC(=S)NC1CCCCC1 (stereo not drawn)	none
CN(C)c1ccc(N=Nc2ccccc2Br)cc1	PL biosyn Enam active
CCOC(=O)c1c(N)oc(C)c1C(C)=O	none
CC(C)NC(=S)N/N=C1\CCCCC1C1CCCCC1 (stereo not drawn)	PL biosyn Enam active
Cc1noc(C)c1CSc1nc2sc3c(c2c(=O)n1C1CCCC1)CCCC3	none
O=[N+]([O-])c1ccc(Cl)cc1NN=C1C2CC3CC1CC(O)(C3)C2	none
Cc1ccc(C(=NS(=O)(=O)c2ccc(C)cc2)NS(=O)(=O)c2ccc(C)cc2)cc1	none
CN(C)c1ccc(N=Nc2nn[nH]n2)cc1	none
O=[N+]([O-])c1cc(S(=O)(=O)C(F)(F)F)ccc1NCCc1nnc2ccccn12	none
S=C(N/N=C1\CC2CC=CC12)NC1CCCCC1 (stereo not drawn)	none
Nc1nc(=O)c2cccnc2s1	none
Cc1ccc(-c2csc(=NC(C)C)n2/N=C/c2ccc(Cl)cc2)cc1C	PL biosyn Enam active
CN1CCN(NC(=S)Nc2ccc(Cl)c(F)c2)CC1	none
CNS(=O)(=O)c1ccc(/C(C)=N/Nc2cc(C)c3cc(C)cc(C)c3n2)cc1	PL biosyn Enam active
CCN(CC)S(=O)(=O)c1ccc(N=Nc2c(O)[nH]c3c(C)cc(C)cc23)nc1	none
C=CCn1c(SCc2cc(=O)n3cc(C)ccc3n2)nc2scc(-c3cccs3)c2c1=O	none
Cc1sc2ncnc(N3CCCC(CO)C3)c2c1C (stereo not drawn)	none
COCCN=c1scc(C)n1/N=C/c1c[nH]c2ccc(Br)cc12	none
NC(=O)CCCCCNC(N)=O	none
CC(C)NC(=S)NN=C1CCC(C(C)(C)C)CC1 (stereo not drawn)	none
CC1=CC(=NSc2ccc(Cl)cc2)C=C(C)C1=O	none
C(=N\n1c(-c2ccco2)csc1=NCCc1ccccc1)/c1ccco1	none
CCN1C(=Cc2cc(C)[n+](N3CCN(C)CC3)c(C)c2)Sc2ccccc21	none
CCC1(C)Oc2ccccc2C2CC(c3ccccc3)=NN21 (stereo not drawn)	none
O=C1Nc2ccc(Br)cc2C1=C(c1nc2ccccc2s1)c1nc2ccccc2s1	PL biosyn Enam active
Oc1c(Br)cc(/C=C/c2nc3ccccc3s2)cc1Br	none
C=CCN1C(=O)/C(=N\N=C\c2c[nH]c3ccccc23)c2ccccc21	PL biosyn Enam active
